Laboratory results published in PubChem BioAssay (NCI).
This is part of a sample that, as a whole, favours compounds with a hit. Of some 83,000 tested, about 20% had one in any assay.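 Single-dose data. Exposure time 48 hours. Values below 10 considered active.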 Values without a mark were called inactive. Calls of active or inactive are those of the source.

Each compound was assayed on MDA-MB-468 breast (assay: NCI-60 one-dose screen, 48 h (100 = growth as untreated, 0 = no growth, -100 = all killed)). Settings: 10 µM unless noted.
With `c1ccc(C2CCCCC2)c(OCCCCCN2CCNCC2)c1` the growth was -36.2% (active). For `CCOC(=O)c1cc(C(=O)c2cc(OC)cc(OC)c2)n2ncccc12`, the growth was 26.3%. Work on `COc1cc(/C=N/NC(=O)c2ccccc2Nc2ccnc(C(F)(F)F)c2)ccc1O` yielded a growth of 80.5%. For `COc1ccc(-c2ccc3c(N4CCOC[C@@H]4C)nc(N4CCOC[C@@H]4C)nc3n2)cc1CO`, the growth was -27.4% (active). `O=C(Nc1ccc(-n2cc(-c3ccncc3)c(-c3ccc(Cl)c(O)c3)n2)cc1)c1cc(C(F)(F)F)cc(C(F)(F)F)c1` was tested, and the growth was 71.9%. In the case of `COc1ccc(OC)c(NC(=O)/C(C#N)=C/c2ccco2)c1`, the growth is reported as 85.2%. `CCOC(=O)c1c(C)nn(CC(O)c2ccccc2)c1NC(=O)Nc1cccc(F)c1` (configuration not stated) showed a growth of 82.6%. With `COc1ccc(C2NC(=O)Nc3ccccc32)c(OC)c1` (configuration not stated) the growth was 103%. Compound `O=C1NC(=C(Cl)Cl)/C(=N/S(=O)(=O)N2CCC(C3(C(F)(F)F)N=N3)CC2)N1` has a growth of 32.7%. For `O=C(Nc1ccc2c(c1)C(=O)c1ccccc1-2)c1ccccc1`, the growth was 85.6%. In the case of `O=C(NCCc1ccc(O)c(O)c1)C12CC3CC(CC(C3)C1)C2`, the growth is reported as 87.4%. `COc1ccc2c(ccn2C(=O)N2c3ccccc3Sc3ccccc32)c1` gave a growth of 21.8%. With `CCN(CC)CCOc1ccc(Nc2ncc3cc(-c4c(Cl)cccc4Cl)c(=O)n(CCOC)c3n2)cc1` the growth was 3.97% (active). With `Cc1ccccc1[P+](Cc1ccccc1)(c1ccccc1)c1ccccc1` the growth was -14.4% (active). For `C=C(CN=[N+]=[N-])[C@@H]1CC[C@]2(C)[C@H](CC[C@@H]3[C@H]4[C@H]5OC(=O)[C@@]4(CCC5(C)C)CC[C@]32C)[C@@]1(C)CCC#N`, the growth was 72.3% [100 µM]. In the case of `Cn1cc(-c2nc(-c3c[nH]c4ccncc34)cs2)c2ccccc21`, the growth is reported as -12.2% (active). For `Cc1nc(/N=C(\N)NC(=O)Nc2ccccc2Cl)sc1C`, the growth was 2.23% (active). In the case of `C=C1C[C@@]2(C)C(CC[C@]3(C)C2CC=C2C4CC(C)(C)C[C@@H](OC(=O)/C(C)=C\C)[C@]4(C(=O)O)CC[C@]23C)C(C)(C)C1=O` (some centres not stated), the growth is reported as -23.9% (active). With `CCCCCCC(CC#N)(CCC)CCCC` (configuration not stated) the growth was 101%. `COc1cc(-c2cc(-c3cc(OC)c(OC)c(OC)c3)nc3nc(N)[nH]c(=O)c23)ccc1Oc1ccnc2cc(Cl)ccc12` gave a growth of 15.9%. With `Cc1ccc(/C=C2\CN(C(=O)C(Cl)Cl)C/C(=C\c3ccc(C)cc3)C2=O)cc1` the growth was -65.9% (active). In the case of `NC1CCC(Nc2nc(NCc3ccc(-c4cccs4)nc3)c3ncn(C4CCCC4)c3n2)CC1` (configuration not stated), the growth is reported as -65.8% (active). In the case of `CCCCCC(=O)c1ccc(OCCCN2CCN(C(=O)OCC)CC2)cc1`, the growth is reported as 47.5%. In the case of `N#Cc1c(-c2ccccc2)cc(-c2ccccc2)n(CCCCCCC(=O)O)c1=O`, the growth is reported as 88.9%. Work on `CC1(C)[C@@H](O)CC[C@]2(C)[C@H]3CC[C@@H]4[C@H]5[C@H](C(=O)/C=C/c6ccc(C(F)(F)F)cc6)CC[C@]5(CO)CC[C@@]4(C)[C@]3(C)CC[C@@H]12` yielded a growth of 61.9%. In the case of `O=C1Nc2ccc(Br)cc2C1=O`, the growth is reported as 109%. With `COc1cccc(-c2cn3c(ccc4ccccc43)n2)c1` the growth was 34.2%. In the case of `CC/C(=C\c1ccc(N(C)C)cc1)c1ccncc1`, the growth is reported as -12.7% (active). `COc1cc(C2C=C(c3cccc(NC(C)=O)c3)Nc3ncnn32)cc(OC)c1OC` (configuration not stated) gave a growth of 13.4%. `Nc1nc2c(s1)CCc1cn(S(=O)(=O)c3ccccc3)cc1-2` gave a growth of 83.2%. `Cc1cc(NC(=O)c2ccc(C)c(Nc3nccc(-c4cccnc4)n3)c2)cc(-n2cnc(C)c2)c1` was tested, and the growth was -18.1% (active). For `CCCc1n(Cc2ccc3ccccc3n2)cc[n+]1Cc1ccc2ccccc2c1`, the growth was -28.4% (active). Compound `O=S(=O)(NCCCNc1nccc(-c2c(-c3cccc(F)c3)nc3occn23)n1)c1cccc2ccccc12` has a growth of 15.3%. `COc1ccc(-n2nnc(C(=O)O)c2-c2cc(OC)c(OC)c(OC)c2)cc1` was tested, and the growth was 102%. For `COc1cc(C(=O)/C=C/c2sc(Cl)nc2Cl)cc(OC)c1OC`, the growth was -50.9% (active). For `CCc1ccc2c(c1)N(CCO)C1=C(C(=O)OC1)C2c1ccccc1` (configuration not stated), the growth was 104%. `Cc1ccccc1NC(=O)c1sc2nc3c(cc2c1N)C(=O)CCC3` was tested, and the growth was -4.56% (active).
